Experimental findings from PubChem BioAssay (NCATS) are described below.

The nature of assay [1]: qHTS for Activators of Parkin Expression: LOPAC Validation Assay (FLuc Reporter) (AID 720573;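 also: 0% = DMSO and 100% = positive control compounds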). In a few lines: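 Readout is FLuc luminescence from neuronal reporter cells (Parkin promoter, FLuc plus NLuc) after 24 h compound exposure in dose response. Values normalized to neutral DMSO and positive-control compounds.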
Assay [2] addresses T1, Hexokinase-4 (Homo sapiens) + Glucokinase regulatory protein (Homo sapiens) (UniProt P35557+Q14397). The assay can be described thus: qHTS assay for inhibitors of recombinant human GCK-GKRP interaction: Diaphorase-coupled assay (AID 743205). The method in brief:
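Signal derives from resorufin generated by diaphorase, linked to GCK turnover of glucose (5 mM) and ATP (0.4 mM). Enzyme complex was added after a 20-minute compound preincubation and monitored for 30 minutes.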

The target in assay [3] is T1, Hexokinase-4 (Homo sapiens) + Glucokinase regulatory protein (Homo sapiens). The assay can be described thus: qHTS assay for inhibitors of recombinant human GCK-GKRP interaction: ADP-Glo assay (AID 743206).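 Also: plate controls were DMSO plus enzyme for no effect and no enzyme for full effect.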 In a few lines:
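Pin-transferred compounds meet a 15 nM GST-GCK/15 nM FLAG-GKRP/2 uM S6P mix (dispense concentrations). ATP is then added to 0.4 mM final with 5 mM glucose, and the reaction runs 60 min at room temperature. ADP is quantified luminescently.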
A general note: qHTS replaces the single test concentration by a dilution series.

For assay [4] the target is unchanged. The assay can be described thus: qHTS assay for inhibitors of recombinant human GCK-GKRP interaction: HTRF assay (AID 743207).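 Also: 0% = DMSO with GCK present and -100% = DMSO wells lacking GCK.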 In a few lines: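 Titration screening format: recombinant GST-GCK and FLAG-GKRP at 5 nM, S6P at 2 uM, labelled anti-tag antibodies, 60 min at RT, dual-wavelength HTRF readout.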
Assay [5] is described as follows: qHTS Assay for Identifying Gametocytocidal Compounds (AID 743244). Also: potency is read from the fitted curve at half-maximal effect.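 As to max response: % is scaled to controls: 0 for no effect and ±100 for the full control effect; actives lower the fluorescent signal which means gametocytes are killed.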 The note with it: P. falciparum 3D7 stage III-V gametocytes, alamarBlue, 72 h; max response: stronger effect = lower value. The method in brief:
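P. falciparum 3D7 stage III–V gametocytes (20,000 cells/well) were exposed to compounds for 72 h at 37 °C, 5% CO2. AlamarBlue was then added for 24 h; decreased resorufin fluorescence (Ex 525/Em 598 nm) indicated loss of viability.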

A short description of assay [6]: qHTS profiling of the MIPE4 collection as inhibitors of Plasmodium falciparum (3D7) proliferation (AID 743344; call rule not given here;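 also: scaled between DMSO vehicle wells and 0.29 µM artemisinin as full inhibition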). To be noted: P. falciparum 3D7 in erythrocytes, SYBR Green DNA fluorescence, 72 h; at 28.5 µM (top of the series). In a few lines:
(§1)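 Parasite DNA was quantified by SYBR Green I fluorescence (ex 485, em 535 nm) after overnight lysis in saponin/Triton buffer at room temperature. Cultures at 0.3% parasitemia and 2.5% hematocrit were first exposed to compound for 72 h at 37 C; signals were normalised to artemisinin (0.29 uM) and vehicle wells.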

Assay [7] in a line: qHTS profiling of the MIPE4 collection as inhibitors of Plasmodium falciparum (DD2) proliferation (AID 743345; call rule not given here). To be noted: P. falciparum Dd2 in erythrocytes, SYBR Green DNA, 72 h; at 28.5 µM (top of the series) unless noted. In a few lines:
as §1

Assay [8] in a line: qHTS profiling of the MIPE4 collection as inhibitors of Plasmodium falciparum (DD2) proliferation (Rep 2) (AID 743346; call rule not given here). To be noted: P. falciparum Dd2 in erythrocytes, SYBR Green DNA, 72 h; at 28.5 µM (top of the series). In a few lines: as §1
Assay [9] can be described thus: qHTS profiling of the MIPE4 collection as inhibitors of Plasmodium falciparum (HB3) proliferation (AID 743347; call rule not given here;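 also: plate controls were DMSO vehicle wells for no effect and artemisinin wells for full effect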). The note with it: P. falciparum HB3 in erythrocytes, SYBR Green DNA, 72 h; at 28.5 µM (top of the series). In a few lines:
as §1

Assay [10] in a line: qHTS assay for small molecule agonists of the antioxidant response element (ARE) signaling pathway measured by Nrf2-dependant transcriptional activity (AID 720636; active = well fitted curve in the direction sought with a large enough effect in the repeat runs; an effect the other way counts as inactive or inconclusive; also: % of control where 0% means no effect). In a few lines:
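ARE-luc HepG2 cells carrying an Nrf2-responsive luciferase reporter were plated in medium with 1% dialyzed FBS, left 6 hr at 37 C to attach, then exposed to compound for 16 hr. Luciferase luminescence was read after ONE-Glo addition.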

The nature of assay [11]: qHTS assay for small molecule agonists of the antioxidant response element (ARE) signaling pathway measured by Nrf2-dependant transcriptional activity - cell viability counter screen (AID 720653; active = well fitted curve in the direction sought with a large enough effect in the repeat runs; an effect the other way counts as inactive or inconclusive; also: % is scaled to controls: 0 for no effect and ±100 for the full control effect). The note with it: ARE-bla HepG2 viability, CellTiter-Glo ATP luminescence, 16 h; max response: stronger effect = lower value. The method in brief:
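Cytotoxicity counter screen: intracellular ATP quantified by CellTiter-Glo luminescence in the same ARE-bla HepG2 plates, after 16 h compound exposure and a 2 h beta-lactamase substrate step.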

Assay [12] in a line: qHTS assay for cell viability of HEK293 cells (AID 743288). Also: % is scaled to controls: 0 for no effect and ±100 for the full control effect; nearly all actives have a fitted effect of over 50% in size. To be noted: ATP luminescence (CellTiter-Glo), 18 h; max response: stronger effect = lower value. The method in brief: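 HEK293, 18 h, 37 C, ATP luminescence. Cells at 2,000/well were allowed at least 5 h to settle before dosing; CellTiter-Glo developed 30 min at RT.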
The nature of assay [13]: qHTS assay for cell viability of the p53RE-bla HCT-116 cell line (AID 743292). Also: % is scaled to controls: 0 for no effect and ±100 for the full control effect; nearly all actives have a fitted effect of over 55% in size. The method in brief: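 CellSensor p53RE-bla HCT-116 cells, 4,000/well, preincubated 5 h at 37 C, then exposed to compounds in DMSO for 16 h at 37 C. Viability read as CellTiter-Glo luminescence (intracellular ATP) after 30 min at room temperature.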
The nature of assay [14]: qHTS profiling for inhibitors of Plasmodium falciparum (3D7) proliferation (AID 743322).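 Also: infected erythrocytes exposed to compound for 72 h before lysis; 100% = DMSO vehicle wells and 0% = 0.29 µM artemisinin.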 The note with it: P. falciparum 3D7 proliferation; at 28.7 µM (top of the series) unless noted. In a few lines:
as §1

Assay [15] is described as follows: qHTS profiling for inhibitors of Plasmodium falciparum (DD2) proliferation (AID 743323; call rule not given here). To be noted: lower = more inhibition; at 28.7 µM (top of the series) unless noted. In a few lines: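 SYBR Green fluorescence (ex 485, em 535 nm) of lysed cultures gives parasite DNA content; wells normalized to artemisinin (0.29 uM) and DMSO controls. Infected red cells: 0.3% parasitemia, 2.5% hematocrit, 72 h, 37 C.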

“And” between values parts separate entries of the source, which are not always exact repeats. Equal values may be shown once. Results filed as inconclusive are left out. The source made the active and inactive calls. Unless noted, calls follow the shape of the dose curve; as a rule, active = well fitted curve in the direction sought with a large enough effect; inconclusive = small, poorly fitted or top-dose-only effect, or another doubt; inactive = no such curve, though single readings can be large; an effect the other way counts as inactive or inconclusive.

T1 sequence (P35557 whole entry, looked up): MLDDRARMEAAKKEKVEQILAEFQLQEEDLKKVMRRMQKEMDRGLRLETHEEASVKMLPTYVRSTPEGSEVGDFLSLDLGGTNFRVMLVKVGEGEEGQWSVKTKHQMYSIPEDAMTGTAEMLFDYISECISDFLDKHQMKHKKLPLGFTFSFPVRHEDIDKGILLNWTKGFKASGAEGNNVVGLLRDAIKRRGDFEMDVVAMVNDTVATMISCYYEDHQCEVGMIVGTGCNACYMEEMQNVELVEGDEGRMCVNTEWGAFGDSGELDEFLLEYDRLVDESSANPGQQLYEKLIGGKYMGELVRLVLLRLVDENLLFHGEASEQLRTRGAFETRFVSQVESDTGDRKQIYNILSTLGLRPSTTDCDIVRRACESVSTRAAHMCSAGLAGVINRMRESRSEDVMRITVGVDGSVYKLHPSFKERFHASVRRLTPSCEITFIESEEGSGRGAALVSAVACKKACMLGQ
T1 sequence (Q14397 whole entry, looked up): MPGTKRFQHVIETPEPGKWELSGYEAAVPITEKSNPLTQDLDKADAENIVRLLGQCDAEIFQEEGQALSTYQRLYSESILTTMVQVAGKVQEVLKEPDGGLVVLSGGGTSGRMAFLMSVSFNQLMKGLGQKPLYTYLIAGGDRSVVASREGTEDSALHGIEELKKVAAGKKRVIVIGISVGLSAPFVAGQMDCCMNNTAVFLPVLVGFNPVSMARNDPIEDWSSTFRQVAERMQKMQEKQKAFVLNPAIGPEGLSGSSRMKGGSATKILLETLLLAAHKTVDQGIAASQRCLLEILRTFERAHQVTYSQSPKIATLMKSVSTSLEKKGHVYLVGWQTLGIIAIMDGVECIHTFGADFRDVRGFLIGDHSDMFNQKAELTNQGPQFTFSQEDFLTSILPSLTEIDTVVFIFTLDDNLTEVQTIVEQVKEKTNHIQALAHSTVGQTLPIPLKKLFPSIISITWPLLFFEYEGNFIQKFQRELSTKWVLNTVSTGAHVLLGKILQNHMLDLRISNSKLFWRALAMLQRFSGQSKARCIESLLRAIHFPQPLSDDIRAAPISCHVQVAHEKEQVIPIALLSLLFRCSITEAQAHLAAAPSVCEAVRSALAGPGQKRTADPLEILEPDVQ

`CC1=NN=C(c2ccc(N)cc2)c2cc3c(cc2C1)OCO3`: the molecule was classed as inactive in assay [1], in assay [2], in assay [3] and in [4]. Also, in [5], the max response is 7.34% (inactive). Besides, in assay [6], the parasite growth, % of DMSO control is 133%. The parasite growth remaining, % of DMSO control (lower = more inhibition) in [7] turned out to be 108%. In assay [8], the parasite growth, % of control (lower = inhibition) was 93%. The molecule further gave a growth, % of control in [9] of 685%.

As for `CC[C@@H](C(N)=O)N1CCCC1=O`, the result in assay [1], in assay [2], in assay [3] and in assay [4] was inactive. For the same molecule, the max response in [5] was 27.6% (inactive). In [6], this molecule gave a parasite growth, % of DMSO control of 69.9%. For the same molecule, the parasite growth remaining, % of DMSO control (lower = more inhibition) in assay [7] is 90.5%. The molecule also showed a parasite growth, % of control (lower = inhibition) in assay [8] of 46.9%. Further, the growth, % of control in assay [9] came to 78.5%.

Take `c1ccc2sc(C3(N4CCCCC4)CCCCC3)cc2c1`: the molecule was classed as inactive in [1], in [2], in assay [3] and in [4]. Further, the max response in [5] is 6.13% (inactive).

Regarding `CCCCCCCCCCCCCCCC[N+](C)(C)C`, the Potency entry in [10] and in assay [13] was “inactive” in each case. In addition, the max response was -27.3% (inactive) and -1.44% (inactive) in [11]; -5.85% (inactive) in assay [12]. Besides, the Potency in assay [5] is 10 µM (active).

As to `CO[C@H]1C=CC=C(C)C(=O)NC2=CC(=O)C(NCCN(C)C)=C(C[C@@H](C)C[C@H](OC)[C@@H](O)[C@@H](C)C=C(C)[C@@H]1OC(N)=O)C2=O`, the Potency in assay [5] was 0.0469 µM (active).

For `Cc1c(C(=O)c2cccc3ccccc23)c2cccc3c2n1[C@H](CN1CCOCC1)CO3`, the call in assay [1], in assay [2] and in assay [3] was inactive. The molecule further had a parasite growth, % of DMSO control in assay [6] of 15.4%. Also, the parasite growth remaining, % of DMSO control (lower = more inhibition) in [7] was 47.9%. In [8], this molecule displayed a parasite growth, % of control (lower = inhibition) of 48.7%. The molecule further returned a growth, % of control in assay [9] of 13.4%.

With `NCCc1c[nH]c2ccc(O)cc12`, the molecule was classed as inactive in assay [1], in assay [2], in [3] and in assay [4]. For the same molecule, the max response in assay [5] is 9.61% (inactive).

As to `NC(=NCCC[C@H](N)C(=O)O)N[N+](=O)[O-]`, the call in assay [1], in assay [2], in assay [3] and in assay [4] was inactive. Further, in [5], the max response is 11.8% (inactive).

Regarding `C[C@]12N[C@H](Cc3ccccc31)c1ccccc12`, the outcome in assay [2], in assay [3] and in assay [4] was inactive. Also, the max response in [5] was -6.68% (inactive) and -2.83% (inactive) and -7.09% (inactive).

For `COc1ccc2c(c[n+](C)c3c4cc5c(cc4ccc23)OCO5)c1OC`, the call in assay [1], in [2], in assay [3] and in assay [4] was inactive. In assay [5], the Potency was 18.7 µM (active). In assay [14], this molecule yielded a remaining parasite growth % (stronger effect = lower value) of 47.6%. The molecule further returned an activity, percent of control in assay [15] of 36.7%. Also, in [6], the parasite growth, % of DMSO control is 71.2%. For the same molecule, the parasite growth remaining, % of DMSO control (lower = more inhibition) in assay [7] is 74.8%. In addition, the parasite growth, % of control (lower = inhibition) in [8] stood at 99%. This molecule displayed a growth, % of control in [9] of 104%.

Take `NC(N)=NOCCC(N)C(=O)O` (stereo unspecified): the molecule was classed as inactive in assay [1], in assay [2], in [3] and in [4]. Also, the max response in assay [5] is 10.4% (inactive).
